The source of these data is PubChem BioAssay.

Chain of Torsin-1A-interacting protein 2 (Homo sapiens) (Q8NFQ8 whole entry, looked up): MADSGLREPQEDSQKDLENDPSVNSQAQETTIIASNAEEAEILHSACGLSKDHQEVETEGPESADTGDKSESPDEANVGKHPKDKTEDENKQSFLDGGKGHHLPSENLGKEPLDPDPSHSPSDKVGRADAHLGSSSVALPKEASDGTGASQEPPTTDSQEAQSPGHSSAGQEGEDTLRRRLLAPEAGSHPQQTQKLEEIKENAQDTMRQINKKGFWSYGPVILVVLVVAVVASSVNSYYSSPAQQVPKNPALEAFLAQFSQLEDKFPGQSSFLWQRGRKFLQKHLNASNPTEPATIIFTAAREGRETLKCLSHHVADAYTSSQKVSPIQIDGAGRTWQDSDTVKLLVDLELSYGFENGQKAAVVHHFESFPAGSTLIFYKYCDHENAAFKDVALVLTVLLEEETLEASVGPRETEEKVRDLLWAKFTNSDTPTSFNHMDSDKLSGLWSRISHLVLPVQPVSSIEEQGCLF

This assay addresses Torsin-1A-interacting protein 2 (Homo sapiens) (UniProt Q8NFQ8). The assay can be described thus: LULL1 binders on small-molecule microarray, primary screen, cell lysate, human LULL1 lysate, 635/667 nm fluorescence (AID 1092).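 Further: probe is lysate of COS7 cells overexpressing human LULL1; score merges per-feature 667 nm fluorescence with signal-to-noise.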 The note with it: hLULL1 lysate binding, 635 nm fluorescence, higher = more signal.
In turn, `O=C1OCCC/C=C\[C@H]2OC34C=CCN(Cn5nnc6ccccc65)C(=O)[C@H]3N(CCO)C(=O)[C@@H]4C12` (some centres not stated) registered a composite z-score of 1.41.
Compound `COc1cc2c(cc1O)C(C1CC1)N(Cc1cc3c(cc1Br)OCO3)CC2` (configuration not stated) yielded a composite z-score of 1.61.
Consider `COCCOC(=O)N1C(=O)[C@@]2(c3cc(C#CC4=CCCCC4)ccc31)[C@H](C(=O)N1CCc3cc(OC)c(OC)cc3C1)[C@H]1C(=O)O[C@H](c3ccccc3)[C@H](c3ccccc3)N1[C@@H]2c1ccc(OCCO)cc1`, for which the composite z-score was 2.49.
The compound `Cc1ccc(S[C@]2(C(=O)NC(C)C)CC(=O)N(Cc3ccccc3Cl)[C@@H]2c2ccc(CO)cc2I)cc1` gave a composite z-score of 1.81.
The compound `COCCOC(=O)N1C(=O)[C@@]2(c3cc(C#CC4=CCCCC4)ccc31)[C@H](C(N)=O)[C@H]1C(=O)O[C@H](c3ccccc3)[C@H](c3ccccc3)N1[C@@H]2c1ccc(OCCO)cc1` displayed a composite z-score of 1.6.
Consider `O=C1C2C=CC(C(O)C(c3ccccc3)c3ccccc3)N(n3cnnc3)C2C(=O)N1Cc1ccccc1` (configuration not stated), for which the composite z-score came to 3.25.
Turning to `CC(C)(C)OC(=O)CC[C@@]1(C(=O)NCCN2CCOCC2)N=C(c2ccc(OCCCO)cc2)O[C@@H]1c1ccccc1N=[N+]=[N-]`, the composite z-score turned out to be 3.09.
As to `CN(C)C(=O)[C@@]1(Cc2ccccc2)N=C(c2ccc(OCCCO)cc2)O[C@H]1c1ccccc1N=[N+]=[N-]`, the composite z-score stood at 3.3.
Then `Cc1ccc(S[C@]2(C(=O)NCC(F)(F)F)CC(=O)N(C(C)C)[C@@H]2c2ccc(CO)cc2I)cc1`, with 1.15.
With `CCOc1cc(C(O)C2C=CC3C(=O)N(c4ccccc4)C(=O)C3N2Nc2ccccc2)ccc1O` (configuration not stated) the figure was 3.52; with `C=CCNC(=O)[C@H]1[C@@H]2C(=O)O[C@@H](c3ccccc3)[C@@H](c3ccccc3)N2[C@@H](c2ccc(OCCO)cc2)[C@]12C(=O)N(C(=O)OCCOC)c1ccccc12`, 3.07.
With `C=CCN1C(=O)[C@@]2(O[C@@H](CCO)[C@H]([Si](C)(C)c3ccc(OC)cc3)[C@H]2C)c2cc(NC(=O)c3ccc(OC)cc3)ccc21` the figure was 0.821; with `C[C@]1(C(=O)NC2CC2)c2ccccc2C(=O)N(Cc2cc(C(F)(F)F)cc(C(F)(F)F)c2)[C@H]1c1ccc(CO)cc1`, 1.32; with `CC(C)OC(=O)C=C1C[C@@H](c2ccccc2C(F)(F)F)O[C@@H](c2ccccc2C(F)(F)F)O1`, 0.675.
For `CC(C)(C)OC(=O)CC[C@]1(C(=O)O)N=C(c2ccc(OCCCO)cc2)O[C@H]1c1ccccc1N=[N+]=[N-]`, the composite z-score worked out at 3.
`O=C1OCC=C[C@H]2OC34C=CCN(c5ccc6ccccc6c5)C(=O)[C@H]3N(CCCCCCO)C(=O)[C@@H]4[C@@H]12` (some centres not stated) came in with a composite z-score of 2.62.
Turning to `COc1cc2c(cc1OC)CN(C(=O)[C@H]1[C@@H]3C(=O)O[C@@H](c4ccccc4)[C@@H](c4ccccc4)N3[C@@H](c3ccc(O)cc3)[C@]13C(=O)Nc1ccc(C#CCNC(N)=O)cc13)CC2`, the composite z-score is 0.458.
Then `C=CCC(OC(C)=O)[C@@H]1[C@@H](N(Cc2cccc3ccccc23)C(=O)c2ccc(-c3ccccc3)cc2)c2cc(OCCCO)ccc2N1C(=O)Cc1ccc(OC)cc1` (some centres not stated), with 0.792; and `COC(=O)c1c(CC[C@@H](CO)NC(=O)N2CCC[C@H]2Cn2cc(-c3ccccn3)nn2)oc(C(C)=O)c1C(=O)OC`, with 3.03.
With `C=CCNC(=O)[C@@H]1[C@H]2C(=O)O[C@H](c3ccccc3)[C@H](c3ccccc3)N2[C@H](c2ccc(OCCO)cc2)[C@@]12C(=O)Nc1ccc(C#Cc3ccc(OC)cc3)cc12` the figure was 2.48; with `CN1C(=O)C2C=CC(C(O)c3cc(C(F)(F)F)cc(C(F)(F)F)c3)N(N3CCCCC3)C2C1=O` (configuration not stated), 2.65.
Compound `COCCOC(=O)N1C(=O)[C@@]2(c3cc(C#CCCO)ccc31)[C@H](C(=O)N1CCN(c3ncccn3)CC1)[C@H]1C(=O)O[C@H](c3ccccc3)[C@H](c3ccccc3)N1[C@@H]2c1ccccc1OCCO` came in with a composite z-score of 2.98.
